Here are results for 22 compounds from ChEMBL document CHEMBL3988442, “University of Dundee, Small-Polar-MMV Screening Library” (2021).

A short description of this assay: In vitro enzyme assay to detect hydrolysis of chlorophenol red-beta-D-[…] directly proportional to the number of Toxoplasma stably expressing beta-galactosidase. It is filed as functional, organism-based, Toxoplasma gondii. Further details: scale not given: in the data most compounds retested in dose-response had high values.

SMILES strings stand for the structures. The whole screen tested about 85,000 compounds, of which about 440 (0.52%) showed an effect of 50% or more. This is one part of a sample in which strong results are shown more often than they occur.

For `Cc1cc(C2CCCN2)on1` (configuration not stated), for the setting “50 µM”, the “Percent Effect” value is reported as -7.97%.
Turning to `C[S+](C)[c-]1c(=O)[nH]c(=O)n(CCc2ccc(F)cc2)c1=O`, the “Percent Effect” value (10 µM) stood at 11.54%.
Regarding `C[C@@H]1CN(Cc2ccsc2)C[C@]12CCN(Cc1cccnc1)C2=O.O=C(O)C(F)(F)F.O=C(O)C(F)(F)F`, under “10 µM”, the “Percent Effect” value was -1.478%.
On the same count and under the same terms, to `CC[C@@H]1N(Cc2ccncc2)CCC[C@]12CCC(=O)N2C.O=C(O)C(F)(F)F.O=C(O)C(F)(F)F` belongs -4.695%; to `c1nc(N2CCOCC2)nc2c1COCC21CCN(CC2CC2)C1` (configuration not stated), 63.85%.
As for `Cc1nc(CO[C@H]2CN(Cc3ccccn3)[C@@H]3CCCO[C@H]23)cs1.O=C(O)C(F)(F)F.O=C(O)C(F)(F)F`, the “Percent Effect” value (10 µM) was 12.48%.
With `CN[C@@H]1CCO[C@H]1c1cccnc1`, the “Percent Effect” value (50 µM) is given as -18.11%.
Same read-out and setting: to `CN(CC(N)=O)C1Cc2ccccc2C1` belongs -5.488%.
In the case of `O=C(C[C@H]1[C@H]2CN(Cc3ccncc3)C[C@@H]12)N1CCCC1.O=C(O)C(F)(F)F.O=C(O)C(F)(F)F`, the “Percent Effect” value (10 µM) is given as -5.891%.
The same measure, in the same setting: then `CC(=O)N1CCC2(CC1)c1ncc(-c3cccnc3)n1CCN2C`, with -29.38%.
On to `CCC(O)CN1CCN(C(=O)Cc2cc(C)ccc2OC)CC1` (configuration not stated), for which the “Percent Effect” value (10 µM) was 16.53%.
On the same count and under the same terms, then `O=C(C[C@@H]1COC[C@H]2CN(Cc3ccncc3)C[C@@H]12)N1CCCC1`, with 95.78%.
For `Cn1c(CCN2CCN(c3ccc(O)cc3)CC2)nc2ccccc21`, the “Percent Effect” value (10 µM) was 79.1%.
With `NCCc1ccsc1`, for the setting “50 µM”, the “Percent Effect” value turned out to be 4.76%.
Same read-out and setting: to `Cc1noc(C)c1CC(=O)N1CCN(C(C)(C)C)CC1` belongs 6.08%; to `N#Cc1ccccn1`, -5.392%.
`O=C(N[C@H]1COC[C@@H]1N1CCCCC1)c1cnc[nH]1`: under “50 µM”, the “Percent Effect” value came to 53.1%.
On the same count and under the same terms, to `CCC(C)Cn1nc(COC)oc1=O` (configuration not stated) belongs 3.972%.
The same measure, in the same setting: then `NCCc1ccc(F)cn1`, with 2.533%; and `Cc1cc(CNC(C)Cn2cccn2)on1` (configuration not stated), with 9.614%; and `Cc1nc(C)c(CN2CC3(CCNCC3)OC2=O)s1`, with -5.089%.
As for `CN(C)c1ncc2c(n1)C1(CCN(CC3CC3)C1)COC2.O=C(O)C(F)(F)F` (configuration not stated), the “Percent Effect” value (10 µM) is -3.49%.
